JMJD2A Tudor inh – qHTS Assay for Inhibitors of JMJD2A-Tudor Domain. AlphaScreen JMJD2A-Tudor / H3K4me3 peptide binding. Potency, µM (series often up to 114 µM), for inactives: at the highest dose activity change, negative = inhibition, hits mostly inhibitors. 4.4% of 390,000 active; note: % is set by controls: 0 for no effect and ±100 for the full control effect; nearly all actives have a fitted effect of over 50% in size
HP1b chromo inh – HTS for Inhibitors of HP1-beta Chromodomain Interactions with Methylated Histone Tails. Potency, µM (highest dose often 114 µM), for inactives: top-dose activity change, negative = inhibition, most hits filed as inhibitors. 0.56% of 390,000 active. Chromobox protein homolog 1 (Homo sapiens), P83916. AlphaScreen HP1-beta / biotin-H3K9me3 peptide binding; note: nearly all actives have a fitted effect of over 70% in size
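AlphaScreen: HP1-beta (50 nM) preformed 30 min with biotin-H3(1-18)K9me3 peptide (50 nM) in PBS pH 7.4, 0.01% Tween-20. Compound added for 30 min at RT, then streptavidin donor/nickel chelate acceptor beads (10 ug/mL) for 30 min.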
G9a block – qHTS Assay for Inhibitors of Histone Lysine Methyltransferase G9a | Histone-lysine N-methyltransferase EHMT2 (Homo sapiens), Q96KQ7 | G9a H3K9 monomethylation, AlphaScreen, 2 h | Potency, µM (highest dose often 102 µM), for the others: top-dose activity, negative = inhibition, usual class: inhibitors | 8.8% of 350,000 active; note: % is set by controls: 0 for no effect and ±100 for the full control effect; nearly all actives have a fitted effect of over 75% in size
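Step 1: enzyme (final 20 nM) with compound, 15 min RT. Step 2: substrate peptide 500 nM and SAM 20 uM, 2 h RT. Step 3: anti-H3K9me1 antibody and AlphaScreen beads, 10 min, then plate read.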
L3MBTL1 block – qHTS Assay for the Inhibitors of L3MBTL1; AlphaScreen L3MBTL1–H3K9me1 peptide binding; Lethal(3)malignant brain tumor-like protein 1 (Homo sapiens), Q9Y468; 0.66% of 230,000 active; Potency, µM (titrated, usually from 57.1 µM), for the others: at the highest dose activity, negative = inhibition, actives largely listed as inhibitors; note: % is set by controls: 0 for no effect and ±100 for the full control effect; nearly all actives have a fitted effect of over 60% in size
Target sequence (Q9Y468 whole entry, looked up): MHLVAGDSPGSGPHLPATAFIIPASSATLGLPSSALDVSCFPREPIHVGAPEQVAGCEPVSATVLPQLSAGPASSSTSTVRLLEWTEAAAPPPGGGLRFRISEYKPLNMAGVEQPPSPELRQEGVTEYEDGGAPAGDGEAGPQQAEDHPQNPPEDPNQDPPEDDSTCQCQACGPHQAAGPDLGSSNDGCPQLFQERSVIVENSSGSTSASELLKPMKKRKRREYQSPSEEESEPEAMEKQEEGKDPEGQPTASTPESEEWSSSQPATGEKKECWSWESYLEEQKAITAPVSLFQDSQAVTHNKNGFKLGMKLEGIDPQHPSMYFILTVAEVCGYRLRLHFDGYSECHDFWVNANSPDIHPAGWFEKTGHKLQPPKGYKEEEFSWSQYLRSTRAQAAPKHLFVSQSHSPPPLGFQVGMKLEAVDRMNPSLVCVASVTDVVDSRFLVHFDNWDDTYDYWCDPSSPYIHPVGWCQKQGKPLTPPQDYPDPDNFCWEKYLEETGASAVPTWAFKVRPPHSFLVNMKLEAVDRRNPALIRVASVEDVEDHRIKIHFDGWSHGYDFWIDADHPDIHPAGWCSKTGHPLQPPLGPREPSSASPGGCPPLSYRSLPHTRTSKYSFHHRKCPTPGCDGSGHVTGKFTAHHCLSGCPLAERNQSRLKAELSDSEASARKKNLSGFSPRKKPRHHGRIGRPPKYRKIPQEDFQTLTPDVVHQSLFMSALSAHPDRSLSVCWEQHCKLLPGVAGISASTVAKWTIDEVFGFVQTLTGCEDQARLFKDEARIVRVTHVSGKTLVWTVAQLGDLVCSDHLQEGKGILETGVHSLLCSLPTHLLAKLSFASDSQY
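First, the protein-peptide complex forms for 30 min at room temperature (L3MBTL1 50 nM, biotinylated H3K9me1 peptide 75 nM). Next, compounds are pin-transferred and incubated 30 min. Finally, AlphaScreen beads are added and read after 30 min.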
BAZ2B inh – qHTS Assay for Inhibitors of BAZ2B; 4.4% of 360,000 active; AlphaScreen BAZ2B-H3K14Ac peptide displacement; Potency, µM (doses to about 114 µM), for inactives: at the highest dose activity change, negative = inhibition, actives largely listed as inhibitors; AID 504333, 2011; note: % is set by controls: 0 for no effect and ±100 for the full control effect; nearly all actives have a fitted effect of over 60% in size
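In this displacement format the biotinylated H3(5-23) peptide acetylated at Lys14 serves as ligand at 50 nM, with BAZ2B at 50 nM in PBS pH 7.4 containing 0.01% Tween-20. Donor and acceptor beads are 10 ug/mL final.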
* hit, by the source's call; ? = inconclusive; . = not tested or not shown; [ ] = dose if it differs, or a comment. Shown are actives, neighbours in structure and some others; about 11% of the full set was active somewhere. Calls come from the whole dose curve; as a rule, active = well fitted inhibition curve with a large enough effect; inconclusive = small, poorly fitted or top-dose-only effect; inactive = no such curve, though single readings can be large or run the other way. Potency is the fitted concentration of half-maximal effect.

SMILES	JMJD2A Tudor inh	HP1b chromo inh	G9a block	L3MBTL1 block	BAZ2B inh
O=C(Cc1ccc(F)cc1)OCC(=O)c1cc2ccccc2o1	40%	74%	?	9%	45%
CC(=C/c1ccccc1)/C=N/n1c(C)n[nH]c1=S	32µM*	2%	.	10%	-7%
COC(=O)c1ccc(OCCN2CCCCCC2)cc1	-28%	4%	35µM*	14%	?
Cc1ccc(NC(=O)c2ccc(COc3ccccc3Cl)o2)cc1	-10%	9%	4%[59 µM]	.	-2%
CC(=O)Nc1cccc(NC(=O)CSc2nnc(Cc3cccn3C)n2-c2ccc(C)cc2)c1	-21%	10%	50µM*	-21%	?
O=S(=O)(Nc1nc2ccccc2nc1Cl)c1ccccc1	0%	25%	40µM*	5%	3%
CCc1occc(=O)c1Oc1cc(NN2CCCCC2)c([N+](=O)[O-])cc1[N+](=O)[O-]	-35%	11%	?	-16%	?
NC(=O)[C@@H]1CCNc2c(I)cc([N+](=O)[O-])cc2C(=O)N[C@@H](CO)C(=O)N[C@@H](Cc2ccc(O)cc2)C(=O)N1	.	.	10µM*	-4%	79µM*
O=C(O)c1cccnc1SCc1cn2cc(Br)ccc2n1	-23%[11.4 µM]	5%	50µM*	-1%	?
COc1cc(NC(=O)c2c(C)oc3ncnc(N4CCCCC4)c23)cc(OC)c1	-16%	-1%	-7%[59 µM]	.	2%[57.1 µM]
CCCn1ccc2c(OCC(=O)Nc3ccc(OC)c(OC)c3)cccc2c1=O	-13%	11%	-4%[59 µM]	.	-14%
COc1cnc(-c2ccccc2)nc1Oc1cccc(C)c1	80%	170%	41%[12.7 µM]	14%	77%
COCCn1c(=O)c(-c2ccc(F)cc2)nc2cnc(OCc3ccccc3)nc21	.	.	-22%[12.7 µM]	.	.
CC(C)(C)OC(=O)N1CCC(c2c(C(=O)NCc3ccccn3)cnn2-c2ccccc2)CC1	-15%	34%	8%[59 µM]	.	7%[57.1 µM]
Cc1cccc(NC(=O)CCc2nnc3ccc(NCc4ccco4)nn23)n1	16%	46%	-7%	.	50µM*
CCOc1cc(-c2ccc3c(c2)OCO3)cc(=[O+]CC)c2c(C)oc(C)c12	56µM*	?	.	.	.
CCn1c(CNc2cccc(C(F)(F)F)c2)n[nH]c1=S	50µM*	22%	.	7%	-11%
COc1ccc2nc(NC(=O)c3cc(=O)c4ccccc4o3)sc2c1	-34%	58%	-32%[59 µM]	.	0%
COc1ccc(/C=C(/C(=O)c2cccs2)N2C=CC=CC2=C(C#N)C#N)cc1	?	-12%	8.9µM*	0%	-34%
O=C1c2ccccc2C(Nc2ccccc2)N1c1cccnc1 (stereo unspecified)	-8%	35%	13%	.	-3%
c1ccc(SCCOCCN2CCc3ccccc3C2)cc1	-11%	13%[57 µM]	-6%[59 µM]	9%	-16%
O=P(O)(c1ccccc1)c1ccccc1O	?	53%	10%[59 µM]	4%	-35%
Cc1cccc(/N=C/c2c(O)cc(C)oc2=O)n1	?	6%	13µM*	?	-14%
Cc1ccc2nc(N(CCCN(C)C)C(=O)c3ccc(S(=O)(=O)N4CCc5ccccc5C4)cc3)sc2c1	?	?	71µM*	.	?
COc1ccc(C(=O)N2CCOC2CNC(=O)C(=O)NCc2ccco2)cc1 (stereo unspecified)	1%	30%	-16%	-5%	-30%
SMILES	JMJD2A Tudor inh	HP1b chromo inh	G9a block	L3MBTL1 block	BAZ2B inh
CC(C)NC(=S)N/N=C/c1cc(Br)ccc1O	50µM*	?	3%[59 µM]	?	18µM*
CCOC(=O)N1CCN(S(=O)(=O)c2ccc(C)cc2)CC1	-8%	30%	12%	.	-19%
O=[N+]([O-])c1cc(C(F)(F)F)cc([N+](=O)[O-])c1NCCNC(=S)Nc1cccc(F)c1	40µM*	-25%	?	?	18µM*
COc1ccc2c(Sc3ccc(C)cc3)c(C(=O)NCC(C)c3ccccc3)[nH]c2c1 (stereo unspecified)	-9%	40%	?	.	-1%
Cc1c(Cc2ccc3c(c2)OCO3)sc(NC(=O)c2cccc3ccccc23)c1C(N)=O	?	?	7.1µM*	-3%	?
O=C(Nc1ccc(Cl)c(NC(=O)c2cccs2)c1)c1ccco1	-4%	31%	56µM*	-5%	-21%
COc1ccc(N2C(=O)CC(NC3CCCCNC3=O)C2=O)cc1 (stereo unspecified)	18%[57.1 µM]	55%	11µM*	7%	2%
COC(=O)c1ccc(N2NC(=O)/C(=C/c3ccc(OC)c(OC)c3)C2=O)cc1	-22%	6%	?	-6%	-3%
COc1cc(/C=N/N2CCN(C3c4ccccc4-c4ccccc43)CC2)cc(OC)c1OC	?	?	50µM*	-1%	-39%
Cc1ccnc(NC(=O)/C=C/c2ccccc2[N+](=O)[O-])c1	.	.	?	-9%	56µM*
COC(=O)c1cc(C(C)=O)n2ccccc12	-18%[11.4 µM]	-6%	1%[59 µM]	.	50µM*
Cc1nn(CCCC(=O)NCc2cccc(Cl)c2)c(=O)c2c1sc1ccccc12	7%	36%	-30%[59 µM]	.	2%
CCN(CC)S(=O)(=O)c1ccc(C(=O)Nc2nnc(CSC)o2)cc1	-10%	37%	0%	5%	79µM*
CCc1ccccc1NC(=O)Cn1nc(C)c2nn(-c3ccc(Cl)cc3)c(C)c2c1=O	-6%	30%[57 µM]	-2%[59 µM]	.	3%
Clc1ccccc1OCCn1ccnc1	4.5µM*	45µM*	10µM*	.	79µM*
CCOC(=O)c1sc(=S)n(-c2ccccc2OC)c1N	?	?	?	-7%	?
O=C(Nc1ccc2nc(-c3ccco3)[nH]c2c1)c1ccco1	-26%	37%	71µM*	.	?
O=C(NCc1ccccc1Cl)C(=O)NCC(c1ccco1)S(=O)(=O)c1cccs1 (stereo unspecified)	-1%	35%	-20%[59 µM]	.	5%
Cc1[nH]n(-c2ccccc2)c(=O)c1C(c1cc(Cl)ccc1O)c1c(C)[nH]n(-c2ccccc2)c1=O	45µM*	?	?	.	?
Cc1ccc(C)c(CN2C(=O)c3ccccc3S(=O)(=O)c3ccc(C(=O)N4CCN(c5ccccc5F)CC4)cc32)c1	-18%	31%	-5%[59 µM]	.	-14%
COCc1cc(=O)n2c(-c3ccc(C)cc3)n[nH]c2n1	-19%	34%	18%	-10%	5%
